Compound activity deposited in PubChem by National Center for Advancing Translational Sciences (NCATS).
KB-V1 MDR tox – kills drug-selected multidrug resistant KB-V1 cells | 400,000 tested, 3.4% active | KB-V1 MDR cells viability, CellTiter-Glo, 72 h | AID 1347076 | Potency, µM (titrated, usually from 46.1 µM), usual class: cytotoxic; note: % is set by controls: 0 for no effect and ±100 for the full control effect; nearly all actives have a fitted effect of over 60% in size
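Luminescent ATP read-out (CellTiter-Glo, 10 min) measures survival of drug-selected KB-V1 MDR cells after 72 h, 37 degrees C compound exposure. Medium: phenol-red-free DMEM, 10% FBS. Values from fitted concentration-response curves.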
SW480 rerep – induces DNA re-replication in SW480 colon adenocarcinoma cells. SW480 DNA re-replication, Hoechst DNA content imaging, 48 h. Potency, µM (highest dose often 46.1 µM), for the others: at the highest dose re-replication activation, usual class: activators. 340,000 tested, 1.8% active. AID 624297; note: % of control where 0% means no effect; nearly all actives have a fitted effect of over 55% in size
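Per well, 250 cells were exposed to pinned compound for 48 hr. Nuclear DNA was visualised with Hoechst (40 min, 37 C) and total object intensity recorded by fluorescence scanning.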
KB-3-1 tox – kills parental KB-3-1 adenocarcinoma cells | KB-3-1 viability, CellTiter-Glo ATP luminescence, 72 h | Potency, µM (doses to about 46.1 µM), usual class: cytotoxic | 400,000 tested, 1.4% active | AID 1347075; note: % is set by controls: 0 for no effect and ±100 for the full control effect; nearly all actives have a fitted effect of over 60% in size
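Parental KB-3-1 adenocarcinoma cells in phenol-red-free DMEM with 10% FBS were pin-treated with compounds at several concentrations, incubated 72 h at 37 °C, and viability read by CellTiter-Glo luminescence; concentration-effect curves were fitted after normalization.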
MCF10A rerep – inducers of DNA re-replication in MCF 10A breast cells; 350,000 tested, 2.9% active; Potency, µM (top dose mostly 46.1 µM), without a hit: at the top dose activity, positive = re-replication, actives largely listed as activators; MCF 10A DNA re-replication, Hoechst nuclear intensity, 48 h; AID 624296; note: % of control where 0% means no effect; nearly all actives have a fitted effect of over 50% in size
12-LOX inh – inhibitors of human 12S-lipoxygenase ALOX12; P18054; Potency, µM (titrated, usually from 108 µM), without a hit: at the highest dose activity change, negative = inhibition, usual class: inhibitors; purified 12hLO, xylenol orange hydroperoxide absorbance; 580,000 tested, 1.1% active; note: % is set by controls: 0 for no effect and ±100 for the full control effect
Target sequence (P18054 whole entry, looked up): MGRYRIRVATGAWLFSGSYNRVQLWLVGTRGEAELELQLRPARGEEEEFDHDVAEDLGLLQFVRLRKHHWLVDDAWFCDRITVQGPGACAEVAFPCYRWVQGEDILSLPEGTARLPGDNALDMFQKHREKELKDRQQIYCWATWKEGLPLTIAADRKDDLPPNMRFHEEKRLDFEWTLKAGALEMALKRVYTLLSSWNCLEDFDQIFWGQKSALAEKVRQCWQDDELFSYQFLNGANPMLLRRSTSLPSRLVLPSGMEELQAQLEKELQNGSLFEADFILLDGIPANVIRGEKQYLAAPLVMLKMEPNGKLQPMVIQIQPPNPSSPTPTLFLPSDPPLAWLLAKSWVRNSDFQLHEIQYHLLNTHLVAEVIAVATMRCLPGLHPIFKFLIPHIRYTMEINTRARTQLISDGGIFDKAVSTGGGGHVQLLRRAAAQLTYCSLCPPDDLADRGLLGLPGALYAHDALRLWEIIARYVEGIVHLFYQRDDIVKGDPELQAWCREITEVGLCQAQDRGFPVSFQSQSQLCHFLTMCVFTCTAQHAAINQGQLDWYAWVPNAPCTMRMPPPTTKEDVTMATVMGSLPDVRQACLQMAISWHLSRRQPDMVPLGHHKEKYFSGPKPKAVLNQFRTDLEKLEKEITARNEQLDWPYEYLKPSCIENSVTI
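Purified human 12hLO at 150 nM in 25 mM Hepes, 0.01% Triton X-100, pH 7.0, preincubated 15 min at room temperature with compound. Reaction started with 40 uM arachidonic acid, 30 min at room temperature. Hydroperoxide measured by Fe-xylenol orange, 573/405 nm absorbance ratio.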
PINK1 expr mod – modulators of PINK1 expression | PINK1 immunofluorescence, high-content cytometry, 24 h | AID 624263 | Potency, µM (titrated, usually from 76.6 µM), inactives show top-dose activation (PINK1 increase), most hits filed as activators | 410,000 tested, 0.2% active; active = well fitted activation curve with a large enough effect; inconclusive = small, poorly fitted or top-dose-only effect; cell line not stated here; note: % of control where 0% means no effect; nearly all actives have a fitted effect of over 65% in size
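PINK1 protein, normally rapidly degraded, was detected by immunofluorescence after 24 hour compound treatment of a stable cell line. Titration data (5 concentrations) came from laser-scanning cytometry, with CCCP-treated wells as controls.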
Active calls of the source: *; [ ] = another dose, or the depositor's remark. Compounds with a hit are over-represented: about 5.8% of the library has one in this group of screens. Unless noted, calls come from the whole dose curve; as a rule, active = well fitted curve in the direction sought with a large enough effect; inconclusive = small, poorly fitted or top-dose-only effect, or another doubt; inactive = no such curve, though single readings can be large; an effect the other way counts as inactive or inconclusive. Potency is the fitted concentration of half-maximal effect.

CN(c1ccccc1)S(=O)(=O)c1cccc(C(=O)NC2CCCCC2)c1 was read as KB-V1 MDR tox 15µM*, SW480 rerep -2%, KB-3-1 tox inactive, MCF10A rerep inconclusive, 12-LOX inh -13% and PINK1 expr mod 4%.
C=CCn1c(-c2cccn(Cc3ccccc3)c2=O)n[nH]c1=S was read as KB-V1 MDR tox inactive, SW480 rerep -15%, KB-3-1 tox inactive, MCF10A rerep -3%, 12-LOX inh -5% and PINK1 expr mod -1%.
CN(C)C(=O)c1ccc(-c2cc3c(Nc4cccc(Oc5ccccc5)c4)nccc3n2C)cc1 was read as 12-LOX inh -1%.
Screening CCC(=O)Nc1nonc1-c1nc2ccccc2n1Cc1cccc2ccccc12 returned KB-V1 MDR tox inconclusive, SW480 rerep 7.3µM*, KB-3-1 tox 0.92µM*, MCF10A rerep 0.37µM*, 12-LOX inh 20% and PINK1 expr mod 4%.
Screening CC(C(=O)N1CCc2ccccc21)N1CCc2ccccc2C1 (configuration not stated) returned KB-V1 MDR tox 15µM*, SW480 rerep 1%, KB-3-1 tox inactive, MCF10A rerep 7%, 12-LOX inh 0% and PINK1 expr mod -1%.
`Brc1ccccc1C1CC(c2ccccc2)=Nc2ccccc2N1` (configuration not stated) gave KB-V1 MDR tox inactive, SW480 rerep inconclusive, KB-3-1 tox inactive, MCF10A rerep 23µM*, 12-LOX inh inconclusive and PINK1 expr mod 4%.
Screening S=C(NCCC(c1ccccc1)c1ccccc1)Nc1ccccc1Cl returned KB-V1 MDR tox inactive, SW480 rerep -3%, KB-3-1 tox inactive, MCF10A rerep inconclusive, 12-LOX inh inconclusive and PINK1 expr mod 19%.
`CCOc1ccc(N(Cc2nc3nc(C)cc(C)n3n2)S(=O)(=O)c2ccc(C)cc2)cc1` gave 12-LOX inh -24%.
For C[n+]1cc(C(=O)N2CCCCC2)ccc1/C=C/c1c[nH]c2ccccc12 the results were KB-V1 MDR tox inactive, SW480 rerep 2%, KB-3-1 tox inactive, MCF10A rerep 9%, 12-LOX inh 20µM* and PINK1 expr mod 4%.
`CC(C)n1cc(CN2CCC(C(=O)Nc3cccc(-c4cccc(Cl)c4)c3)CC2)cn1` gave KB-V1 MDR tox inconclusive, SW480 rerep 3.3µM*, KB-3-1 tox inconclusive, MCF10A rerep 18µM*, 12-LOX inh inconclusive and PINK1 expr mod 0%.
COc1ccc2oc(=O)c(-c3csc(Nc4ccc(C)cc4)n3)cc2c1 was read as 12-LOX inh -28%.
Screening Cc1c(-c2ccccc2)oc2c(C(=O)OCC(=O)NC3CCCC3)cccc2c1=O returned 12-LOX inh 5%.
Screening O=C(Nc1ccccc1)Nc1ncc([N+](=O)[O-])s1 returned KB-V1 MDR tox inconclusive, SW480 rerep inconclusive, KB-3-1 tox 18µM*, MCF10A rerep 4%, 12-LOX inh inconclusive and PINK1 expr mod inconclusive.
Cc1ccc(OCCCCN2CCCCC2)cc1 was read as KB-V1 MDR tox inactive, SW480 rerep -7%, KB-3-1 tox inactive, MCF10A rerep 1%, 12-LOX inh 21% and PINK1 expr mod 0%.
`Cc1cccc(NC(=O)c2ccc(NCC3CCCO3)c([N+](=O)[O-])c2)c1` (configuration not stated) gave KB-V1 MDR tox 4.1µM*, SW480 rerep -59%, KB-3-1 tox inactive, MCF10A rerep -5%, 12-LOX inh -8% and PINK1 expr mod inconclusive.
For CC1COc2ccccc2N1C(=O)c1ccc(Cl)cc1 (configuration not stated) the results were KB-V1 MDR tox inactive, SW480 rerep -3%, KB-3-1 tox inactive, MCF10A rerep 2%, 12-LOX inh 10% and PINK1 expr mod 3%.
COc1ccc(-c2cc(C(=O)NCc3ccc(F)cc3)c3ccccc3n2)c(OC)c1 was read as 12-LOX inh 16µM*.
Cc1ccc(Cl)cc1NC(=O)Nc1cc2c(cc1Oc1ccccc1)n(C)c(=O)n2C was read as 12-LOX inh 6%.
`C=CCSc1nc2c(c(=O)n(C)c(=O)n2C)n1Cc1ccc(Cl)cc1` gave 12-LOX inh 4%.
COc1ccc([C@H]2CC(=O)C=C(c3ccc4[nH]ccc4c3)C2)cc1OC was read as KB-V1 MDR tox inactive, SW480 rerep 3%[9.22 µM], KB-3-1 tox inactive, MCF10A rerep -5%, 12-LOX inh inconclusive and PINK1 expr mod 6%.
`O=C(COC(=O)c1ccc(Br)c([N+](=O)[O-])c1)c1ccc(Br)cc1` gave 12-LOX inh -47%.
Screening COC(=O)C(=O)C1=C(C)OC(N)=C(C#N)C1c1ccccc1 (configuration not stated) returned 12-LOX inh -12%.
For COc1cc(/C=N/Nc2nncn2/N=C/c2ccc(O)c(OC)c2)ccc1O the results were KB-V1 MDR tox 23µM*, SW480 rerep 0%, KB-3-1 tox inactive, MCF10A rerep -5%, 12-LOX inh 8% and PINK1 expr mod -1%.
Screening Cc1cccc(C)c1NC(=O)C(c1ccccc1)n1c(=O)c(-c2ccccc2)nc2ccccc21 (configuration not stated) returned KB-V1 MDR tox inconclusive, KB-3-1 tox inconclusive and 12-LOX inh -9%.
Screening CCCCOc1cccc(-c2cc(C(=O)NNC(=S)NCC)c3ccccc3n2)c1 returned KB-V1 MDR tox 21µM*, SW480 rerep 5%, KB-3-1 tox inactive, MCF10A rerep -3%, 12-LOX inh -29% and PINK1 expr mod 1%[38.3 µM].
Screening Cc1ccc(S(=O)(=O)Nc2ccc(-c3csc(-c4ccccc4)n3)cc2)cc1 returned KB-V1 MDR tox inconclusive, SW480 rerep inconclusive, KB-3-1 tox inactive, MCF10A rerep 12µM*, 12-LOX inh inconclusive and PINK1 expr mod inconclusive.
Cc1ccc(C)c(NC(=O)C(Sc2ccc(S(=O)(=O)N3CCCC3)cn2)c2ccccc2)c1 (configuration not stated) was read as 12-LOX inh -16%.
Screening Cc1ccc(-n2cc(CN3CCN(c4ccccn4)CC3)c(-c3ccc(F)cc3)n2)cc1 returned KB-V1 MDR tox inconclusive, SW480 rerep inconclusive, KB-3-1 tox inconclusive, MCF10A rerep 18µM*, 12-LOX inh 6% and PINK1 expr mod 2%.
